# Reference: PubChem BioAssay (NCI)
# The panel holds about 83,000 compounds, 20% with a hit somewhere; the sample as a whole holds those more often.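 How to read the values: 0–100, growth inhibition (40 = 60% inhibited); 0, no net growth; -100 to 0, cell death (-40 = 40% of starting cells died; -100 = all dead).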 Values without a mark were called inactive. Active and inactive are the calls of the source. How the source made its calls: active means growth percent below 10; inactive means the rest.
# How the values were obtained:
# Assay in all cases: NCI-60 one-dose screen, 48 h (100 = growth as untreated, 0 = no growth, -100 = all killed)
# Conditions in all cases: 10 µM unless noted
# SR leukemia = tested on: SR leukemia
# RPMI-8226 leukemia = tested on: RPMI-8226 leukemia
# OVCAR-8 ovarian = tested on: OVCAR-8 ovarian
# OVCAR-5 ovarian = tested on: OVCAR-5 ovarian
# OVCAR-4 ovarian = tested on: OVCAR-4 ovarian
# SK-OV-3 ovarian = tested on: SK-OV-3 ovarian
# IGROV1 ovarian = tested on: IGROV1 ovarian
# OVCAR-3 ovarian = tested on: OVCAR-3 ovarian
# HS 578T breast = tested on: HS 578T breast
# NCI/ADR-RES ovarian = tested on: NCI/ADR-RES ovarian
# T-47D breast = tested on: T-47D breast
# BT-549 breast = tested on: BT-549 breast
# MDA-MB-435 melanoma = tested on: MDA-MB-435 melanoma
# SW-620 colon = tested on: SW-620 colon
# MCF7 breast = tested on: MCF7 breast
# HCT-116 colon = tested on: HCT-116 colon
# KM12 colon = tested on: KM12 colon
# MDA-MB-468 breast = tested on: MDA-MB-468 breast
# HCC-2998 colon = tested on: HCC-2998 colon
Structure (SMILES),growth (SR leukemia),growth (RPMI-8226 leukemia) [%],growth (OVCAR-8 ovarian),growth (OVCAR-5 ovarian) [%],growth (OVCAR-4 ovarian),growth (SK-OV-3 ovarian),growth (IGROV1 ovarian),growth (OVCAR-3 ovarian),growth (HS 578T breast),growth (NCI/ADR-RES ovarian) [%],growth (T-47D breast),growth (BT-549 breast),growth (MDA-MB-435 melanoma),growth (SW-620 colon),growth (MCF7 breast) [%],growth (HCT-116 colon),growth (KM12 colon),growth (MDA-MB-468 breast),growth (HCC-2998 colon)
CC(C)c1sc(NC(=O)c2cc(NC(=O)c3cc(NC(=O)c4cscn4)cn3C)cn2C)nc1C(=O)NCCCN(C)C,-8.69% (active),94.5,2.77% (active),10.5,18.7%,-14.5% (active),13.3%,3.57% (active),23.3%,103,13%,-7.36% (active),2.17% (active),20.5%,24.5,-79.5% (active),59.2%,-62.7% (active),–
Nc1nnc(-c2c[nH]c3ccc(Br)cc23)c(-c2c[nH]c3ncc(Br)cc23)n1,23.6%,19.6,34.3%,59,33.6%,37.6%,22%,62.4%,48.8%,78.6,16.7%,35.4%,30.3%,50.2%,12.3,17.1%,32.6%,26.1%,–
COc1c(F)ccc(C(=O)Nc2ccc3nc(NC(=O)C4CCCN(S(=O)(=O)c5ccc(Cl)cc5)C4)sc3c2)c1F (centres undefined),44.8%,53.8,97.2%,97,86.2%,97.2%,72.9%,92%,60.2%,74,52.6%,62.4%,101%,97.2%,–,65.3%,78.7%,80.2%,103%
Cc1ccc([C@H]2C(C(=O)c3ccc(Cl)cc3)C3(N[C@@H]2c2ccccc2)C(=O)Nc2ccc(Br)cc23)cc1 (some centres undefined),2.24% (active),40.7,66.4%,73.2,56.3%,79.4%,60.1%,64%,83.2%,55.5,41.1%,96.3%,67.6%,70.6%,21.2,30.7%,39%,59.5%,–
CC12CC[C@@H]3[C@]4(C)COC(c5cn[nH]c5-c5cccc(Cl)c5)O[C@@H]4CC[C@@]3(C)[C@@H]1CC(C1=CCOC1=O)O2 (some centres undefined),29.7%,13.8,38.7%,61.7,29.1%,62.4%,49.8%,44.5%,46.8%,31.1,17.7%,0.371% (active),44.1%,50.6%,–,19.1%,17.9%,7.22% (active),40.7%
Cc1ccc(C(=O)CSc2nc3ccc(F)cc3c(=O)n2-c2ccc(Cl)cc2)cc1,93.9%,93.9,37.8%,76.2,31%,46%,82.7%,82.4%,-18.9% (active),28.3,96.5%,1.44% (active),76.1%,75%,65.2,24.4%,96.3%,44.7%,–
CCCn1cc(-c2nc(Nc3ccc(C(=O)NCCCCNc4cccc5c4C(=O)N(C4CCC(=O)NC4=O)C5=O)cc3)nc3[nH]ccc23)cn1 (centres undefined),25.1%,17.5,6.6% (active),54.2,9.82% (active),24.8%,7.36% (active),36.3%,6.24% (active),95.6,-11% (active),-36.1% (active),34.2%,9.12% (active),–,72.3%,6.05% (active),-36.3% (active),5.84% (active)
COc1c(F)ccc(C(=O)Nc2ccc3nc(NC(=O)C4CCCN(S(=O)(=O)c5ccc(Br)c(F)c5)C4)sc3c2)c1F (centres undefined),47.2%,52,98.1%,102,75.4%,102%,82.2%,96.8%,72.8%,83.4,67.5%,77%,92.3%,96.5%,–,62.7%,79.2%,92%,109%
